Measurements published in PubChem BioAssay AID2410 (Southern Research Specialized Biocontainment Screening …, 2010).
Screen size: about 2,500 compounds; about 2,100 (84%) were called active.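 The calls were made as follows: active = toxic compounds, whose cell viability fell below 70% of untreated control cells; inactive = the rest.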 The set was probably picked from earlier hits. These entries were drawn from the full list. Entries with a potency or affinity are not part of this list.

experiment: HEp-2 cell cytotoxicity, dose response, cytotoxicity control for RSV inhibitor project, HTS (AID 2410); details: HEp-2 viability, luminescence, cytotoxicity counter-screen; series mostly up to 50 µM; viability: at the top concentration;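 also: cells exposed to compound for six days before readout; 100% = median signal of untreated cell control wells on each plate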

SMILES | viability
CCOc1cc(/C=N/O)cc(Br)c1OCc1ccc(Cl)cc1 | 95.8% (inactive)
COc1ccc(OC)c(-n2c(SCC(=O)NCc3ccco3)nnc2-c2c[nH]c3ccccc23)c1 | 70.7% (inactive)
O=c1[nH]c(/C=C2\C=Nc3ccccc32)c(O)n1Cc1ccccc1F | 90.2% (inactive)
COc1ccc(-c2nc[nH]c2[N+](=O)[O-])cc1 | 94.2% (inactive)
C=CCN1C(=O)N(/C=C/C)c2cccc3cccc1c23 | 96.3% (inactive)
CCOC(=O)C1=C(C)N=c2s/c(=C/c3ccc(OCC(=O)O)c(OC)c3)c(=O)n2C1c1ccc(Cl)cc1 (centres undefined) | 76.8% (inactive)
CCCC(c1nnnn1CC(=O)OCC)N(Cc1cc2c(C)cc(C)cc2[nH]c1=O)C1CCCC1 (centres undefined) | 119% (inactive)
CC(=O)Nc1ccc2c(CSc3nnc(N)s3)cc(=O)oc2c1 | 120% (inactive)
COc1ccc(NC2c3ncccc3C(=O)N2Cc2cccs2)cc1 (centres undefined) | 83.8% (inactive)
C=CCSc1nnc2nc3c(nn12)c1cc(C)ccc1n3CC=C | 76.7% (inactive)
c1csc(-c2nn3c(Cn4cnc5ccccc54)nnc3s2)c1 | 85.1% (inactive)
O=C1c2ccccc2C(=O)N1CCCCN(C(=O)c1ccco1)c1ccc(Cl)cc1 | 72.2% (inactive)
NC(=O)N\N=C/C=C/C=C/c1ccc(F)cc1 | 72.2% (inactive)
CNC(=S)N/N=C(\C)c1cccc(C(F)(F)F)c1 | 94.9% (inactive)
Nc1ccc(C(=O)N/N=C2\CCCc3c2[nH]c2ccccc32)cc1 | 101% (inactive)
CCC(=O)N(CC(=O)Nc1sc(C)c(C)c1C(N)=O)C1CCCC1 | 88.8% (inactive)
COc1ccccc1CN1C[C@@H]2C[C@@H](c3ccc(C)c(C)c3)N3CCC[C@@]23C1=O | 70.3% (inactive)
Cc1ccc(C(=O)N/C(=C\c2ccc(C(C)C)cc2)C(=O)NCCCN2CCOCC2)cc1 | 81.3% (inactive)
Cc1ccc(-c2nc3cc(N)ccc3o2)c(C)c1 | 95.1% (inactive)
Cc1cc2nc(-c3ccc(NC(=O)C(C)C)cc3)oc2cc1C | 81.2% (inactive)
CCCC(=O)Nc1ccc(-c2nc3cc(C)c(C)cc3o2)cc1 | 75.3% (inactive)
O=C(c1ccc(F)cc1Cl)N(c1ccccn1)C1CCCCC1 | 71.9% (inactive)
c1csc(-c2nn3c(Cn4nnc5ccccc54)nnc3s2)c1 | 102% (inactive)

SMILES | viability
Cn1c(NCc2cc(Br)ccc2O)nc2ccccc21 | 91.3% (inactive)
COc1cc(C)c2occ(/C(C)=N\O)c2c1 | 98.9% (inactive)
COc1cc(/C=C(\C#N)c2nc3ccccc3s2)ccc1OCC(=O)Nc1ccccc1 | 101% (inactive)
O=C(Oc1ccc(-c2cnc3ccccc3n2)cc1)c1ccco1 | 95.7% (inactive)
OCCC1CN(Cc2cccn2-c2nccs2)CCN1CCc1ccccc1 (centres undefined) | 76.8% (inactive)
CS(=O)(=O)c1ccc(Cl)c(NC(=O)c2ccc3ccccc3c2)c1 | 110% (inactive)
O=C(Nc1ccccn1)C1COc2ccccc2O1 (centres undefined) | 86% (inactive)
CCOC(=O)c1c(NC(=O)C2COc3ccccc3O2)sc2c1CC(C)(C)NC2(C)C (centres undefined) | 84.5% (inactive)
O=C(CCn1c(=O)c2ccccc2n(Cc2cc(=O)n3ccccc3n2)c1=O)NCc1ccco1 | 96.9% (inactive)
NC(=O)COc1ccc2c3c(c(=O)oc2c1)CCCCC3 | 79.8% (inactive)
CCOC(=O)c1c(C)oc2c1cc(O)c1ccccc12 | 74.8% (inactive)
Cn1c2ccccc2c2cc([N+](=O)[O-])ccc21 | 85.2% (inactive)
CC(=O)Cc1nsc(NC(=O)c2oc(-c3ccccc3Cl)cc2C)n1 | 73.8% (inactive)
Cc1ccc(NC(=O)c2ccc(NS(=O)(=O)c3cccc4cccnc34)cc2)cc1 | 72.4% (inactive)
Cn1c(=O)c2c3c(sc2n2cnnc12)CCC3 | 93.9% (inactive)
Cc1ccc(S(=O)(=O)N2CCC(C(=O)OCC(=O)N3CCCC3=O)CC2)cc1C | 106% (inactive)
O=C(CNC(=O)c1ccco1)N=Nc1c(O)[nH]c2ccc([N+](=O)[O-])cc12 | 74.5% (inactive)
O=C(N=Nc1c(O)[nH]c2ccc([N+](=O)[O-])cc12)c1ccccc1[N+](=O)[O-] | 74.4% (inactive)
COc1ccc(Cl)cc1NC(=O)C1(c2cccs2)CCOCC1 | 87.3% (inactive)
Cc1ccc(NC(=O)CN(C)S(=O)(=O)c2cccc3cccnc23)c(C)c1 | 87.6% (inactive)
COc1ccccc1CNC(=O)C1CCCN1S(=O)(=O)c1cccc2cccnc12 (centres undefined) | 85.4% (inactive)
Cc1ccc(-c2csc3nc(C)n(N)c(=O)c23)o1 | 80% (inactive)
C=C(C)C(=O)Nc1cccc(C2=NOC3(C2)C[C@@H](C(N)=O)N(C(=O)c2ccc(OC)cc2)C3)c1 (some centres undefined) | 75.9% (inactive)

SMILES | viability
CCOC(=O)c1ccc2[nH]c3c(c2c1)CN(C)CC3 | 105% (inactive)
C/C(N)=C(/C#N)C(=O)COC(=O)c1cc2c(s1)CCCC2 | 113% (inactive)
CNS(=O)(=O)c1ccc(OC)c(-c2nnc3c4ccccc4c(C)nn23)c1 | 107% (inactive)
COc1ccc(C(C(=O)NC2CCCC2)N(C(=O)c2snc(C(N)=O)c2N)c2cc(C)ccc2OC)cc1OC (centres undefined) | 88.9% (inactive)
C=C(C)Cn1c(N2CC(C)CC(C)C2)nc2c1c(=O)[nH]c(=O)n2C (centres undefined) | 99.3% (inactive)
Brc1cccc(-c2nc(-c3ccncc3)no2)c1 | 82.8% (inactive)
CC(C)(C)c1cc(NC(=O)c2cc(F)c(F)c(F)c2F)no1 | 76.3% (inactive)
Cc1ccc(N2C=Nc3ccc(C)c4nc(C)cc2c34)cc1 | 73.6% (inactive)
CC1(C)CC(=O)C2=C(C1)OC(N)=C(C#N)C2C#Cc1ccccc1 (centres undefined) | 102% (inactive)
O=C(O)c1cc(-c2ccc(/C=C3\NC(=O)N(c4ccc(Cl)cc4)C3=O)o2)ccc1Cl | 87% (inactive)
CC(=O)Oc1cc(OC(C)=O)c2c(C)cc(=O)oc2c1 | 82.4% (inactive)
COc1cc(/C=N/O)cc(Br)c1OCc1cccc(Cl)c1 | 96.1% (inactive)
Cc1ccc(-n2c(=O)c3sccc3n(Cc3cc(=O)n4ccccc4n3)c2=O)cc1 | 94.5% (inactive)
COc1ccc(-n2c(SCC(=O)/C(C#N)=C(\C)N)nc3ccccc3c2=O)cc1OC | 99% (inactive)
Nc1ccc(Sc2cc(Cl)nc(N)n2)cc1 | 104% (inactive)
CCC(=O)Nc1ccc(C(=O)OCC(=O)c2ccc(C)c([N+](=O)[O-])c2)cc1 | 76.5% (inactive)
Cc1ccc(OCC(=O)Nc2c[nH]c(=O)[nH]c2=O)cc1C | 87.6% (inactive)
COc1ccc(C(=O)N2CC(c3ccc(Cl)cc3)CC2=O)cc1 (centres undefined) | 80.7% (inactive)
CSc1nc(C)c(C(=O)Nc2ccccc2)c(-c2ccco2)c1C#N | 88.8% (inactive)
CCn1c2ccccc2c2cc(NC(=O)C(=O)NCC3CCCO3)ccc21 (centres undefined) | 77.6% (inactive)
Cn1c(=NC(=O)c2ccco2)sc2ccccc21 | 101% (inactive)
Cc1ccc(C(=O)OCC(=O)c2c[nH]c3ccccc23)cc1NC(=O)c1ccco1 | 84% (inactive)
CC[C@@]12C(=O)N(c3ccc(OC)cc3)C(=O)N1[C@H](c1ccc(Cl)cc1)[C@@H]1C(=O)N(C3CCCCC3)C(=O)[C@@H]12 | 83.2% (inactive)
